In PubChem BioAssay (Tox21):
Inconclusive results are not listed. Where a call stands in place of a potency, no number is given. Active and inactive are the calls of the source. Unless noted, the call rests on the fitted dose curve.

Columns and labels:
[1] = Nuclear factor erythroid 2-related factor 2/antioxidant responsive element (Nrf2/ARE) small molecule agonists: qHTS cell viability counter screen in human keratinocytes (AID 1919968; active means well fitted curve in the direction sought with a large enough effect in the repeat runs; an effect the other way counts as inactive or inconclusive; further: nearly all actives have a fitted effect of over 55% in size)
Summary of the method: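 Seed 1,500 KeratinoSens cells per well, then incubate 5 h at 37 C/5% CO2. Add compounds in DMSO and incubate 23 h. Add CellTiter-Fluor, wait 1 h and read fluorescence.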

[2] = Nuclear factor erythroid 2-related factor 2/antioxidant responsive element (Nrf2/ARE) small molecule agonists: luciferase reporter gene qHTS assay in human keratinocytes (AID 1919969); further: nearly all actives have a fitted effect of over 35% in size
[3] = molecular target: Gonadotropin-releasing hormone receptor (Homo sapiens) (UniProt P30968); test: Human gonadotropin-releasing hormone receptor (GnRHR) small molecule agonists, calcium flux assay in GnRHR-HEK293 cells (AID 1920063); further: nearly all actives have a fitted effect of over 35% in size
Summary of the method: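 Cells: HEK293 stably expressing human GnRHR. Steps: overnight (18 h) culture, 1 h calcium dye loading at 37 C, compound addition, kinetic fluorescence read at 480/540 nm. Each compound tested at 15 concentrations in triplicate.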

[4] = molecular target: KiSS-1 receptor (Homo sapiens) (UniProt Q969F8); test: Human kisspeptin (KISS1R) small molecule agonists, calcium flux assay in KISS1R-HEK293 cells (AID 1920064; active means well fitted curve in the direction sought with a large enough effect in the repeat runs; an effect the other way counts as inactive or inconclusive)
Summary of the method: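 Cells plated and incubated 18 h; dye added, 1 h at 37 C; compounds in DMSO pinned in; signal read at 480/540 nm every second for 3 min. Each compound tested at 15 concentrations in triplicate.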

[5] = G protein-coupled receptor (GPCR) small molecule agonists, calcium flux assay: HEK293 wild type cell line counter screen (AID 1920065)
Summary of the method: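 Counter-screen of the Tox21 10K library for non-specific calcium release: dye-loaded cells received compounds in DMSO and were monitored by kinetic fluorescence (480/540 nm, 3 min). Fifteen concentrations, run in triplicate.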

[6] = p53 small molecule agonists, cell-based qHTS assay with human liver microsomes (AID 1963577);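 further: p53 response element beta-lactamase reporter cells with liver microsomes plus NADPH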
Summary of the method: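 Steps: plate p53RE-bla cells, incubate 5 h at 37 C; add compound in DMSO; add microsomes (0.5 mg/mL final) and NADPH (0.5 mg/mL final); incubate 16 h at 37 C; add LiveBLAzer, 2 h RT; read fluorescence.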

[7] = p53 small molecule agonists, cell-based qHTS assay with rat liver microsomes (AID 1963578)
Summary of the method: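 Metabolic activation is supplied by rat liver microsomes with NADPH (each 0.5 mg/mL final). p53RE-bla cells incubate with compound 16 h at 37 C; reporter activity is measured by LiveBLAzer fluorescence.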

[8] = p53 small molecule agonists, cell-based qHTS assay with human liver microsomes: qHTS cell viability counter screen (AID 1963579); further: nearly all actives have a fitted effect of over 45% in size
Summary of the method: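 After the 460/530 nm beta-lactamase read, CellTiter-Glo was added to the same wells and luminescence measured after 30 min at room temperature, giving viability of p53RE-bla cells treated 16 h with compounds plus microsomes and NADPH.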

[9] = p53 small molecule agonists, cell-based qHTS assay with rat liver microsomes: qHTS cell viability counter screen (AID 1963580); further: nearly all actives have a fitted effect of over 45% in size
Summary of the method: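 p53RE-bla HCT-116 cells were exposed 16 h at 37 C to compounds with rat liver microsomes (0.5 mg/mL) and NADPH (0.5 mg/mL). Viability was measured in the same wells as ATP content by CellTiter-Glo luminescence.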

[10] = p53 small molecule agonists, cell-based qHTS assay: qHTS cell viability counter screen (AID 1963581); further: nearly all actives have a fitted effect of over 45% in size
Summary of the method: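 Cells: HCT-116 with p53 response element-driven beta-lactamase. Treatment: 16 h, 37 C, compounds in DMSO. Read: CellTiter-Glo luminescence after 30 min RT.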

[11] = p53 small molecule agonists, cell-based qHTS assay (AID 1963582; active means well fitted activation curve with a large enough effect in the signal ratio in the repeat runs, not every such curve was filed as active; the % refers to the signal ratio)
Summary of the method: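 Quantitative HTS in p53RE-bla cells: after a 5 h settling period, compounds delivered in DMSO were left on cells for 16 h at 37 C, and reporter induction was measured as fluorescence following 2 h substrate loading.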

[12] = molecular target: 5-hydroxytryptamine receptor 2A (Homo sapiens) (UniProt P28223); test: 5-hydroxytryptamine receptor 2A (HTR2A) small molecule agonists, cell-based qHTS assay (AID 1963587); further: nearly all actives have a fitted effect of over 30% in size
Summary of the method: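 CHO cells stably expressing human HTR2A, plated 18 h, loaded with calcium dye 1 h at 37 C. Agonist mode: compounds added and intracellular calcium fluorescence recorded kinetically for 2 min at 1 sec intervals.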

[13] = molecular target: Muscarinic acetylcholine receptor M1 (Homo sapiens) (UniProt P11229); test: Cholinergic receptor muscarinic 1 (CHRM1) small molecule antagonists, cell-based qHTS assay (AID 1963588); further: nearly all actives have a fitted effect of over 40% in size; further: potency means the concentration at half of the fitted maximal effect
Summary of the method: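 CHRM1-CHO calcium-flux assay, antagonist mode. Cells were seeded 18 h, dye-loaded 1 h at 37 C and given compound for 5 min at RT, then acetylcholine was added at 50nM. FDSS fluorescence was read 3 min; 15 concentrations, three runs.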

[14] = molecular target: Muscarinic acetylcholine receptor M1 (Homo sapiens) (UniProt P11229); test: Cholinergic receptor muscarinic 1 (CHRM1) small molecule agonists, cell-based qHTS assay (AID 1963589); further: nearly all actives have a fitted effect of over 35% in size
Summary of the method: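 Agonist-mode qHTS in CHO cells stably carrying human muscarinic M1. Intracellular calcium is tracked by fluorescence every second after compound transfer; each compound runs at 15 concentrations in three independent runs.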

[15] = cAMP Responsive Elements (CRE) small molecule agonists, cell-based qHTS assay (AID 1963590)
Summary of the method: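 Agonist mode qHTS in CRE-bla HEK 293T cells: compounds dosed from DMSO for 3 h at 37 C/5% CO2, followed by LiveBLAzer B/G FRET substrate for 2 h at room temperature.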

[16] = molecular target: D(2) dopamine receptor (Homo sapiens) (UniProt P14416); test: Dopamine D2 receptor (DRD2) small molecule agonists, cell-based qHTS assay (AID 1963594); further: nearly all actives have a fitted effect of over 35% in size
Summary of the method: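 HEK293 cells stably expressing human DRD2, pre-treated with PDE inhibitor Ro20-1724 (0.1 mM final) and compound 10 min at room temperature, then stimulated with NKH477 (200nM […]) for 30 min. cAMP read by HTRF (665/620 nm).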

[17] = molecular target: D(2) dopamine receptor (Homo sapiens) (UniProt P14416); test: Dopamine D2 receptor (DRD2) small molecule antagonists, cell-based qHTS assay (AID 1963595; active means well fitted inhibition curve with a large enough effect in the signal ratio in the repeat runs, with a control signal flat; the % refers to the signal ratio)
Summary of the method: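 Antagonism was scored as restored cAMP in HEK293-DRD2 cells. These cells were stimulated with 200 nM NKH477 and 12 nM quinpirole for 30 min at room temperature, in the presence of 0.1 mM Ro20-1724.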

[18] = cAMP Responsive Elements (CRE) small molecule antagonists, cell-based qHTS assay (AID 1963591; active means well fitted inhibition curve with a large enough effect in the signal ratio in the repeat runs, not every such curve was filed as active; the % refers to the signal ratio)
Summary of the method: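 Antagonist mode: test compounds are co-incubated with the adenylyl cyclase activator NKH477 (0.25 uM final) on CRE-bla HEK293T cells for 3 h at 37 °C, followed by LiveBLAzer substrate loading.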

[19] = molecular target: Beta-2 adrenergic receptor (Homo sapiens) (UniProt P07550); test: Adrenergic beta2 receptor (ADRB2) small molecule antagonists, cell-based qHTS assay (AID 1963592); further: series mostly up to about 92 µM; nearly all actives have a fitted effect of over 50% in size
Summary of the method: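 Cells (CHO, stable ADRB2 overexpression) incubated 18-20hr at 37C; compounds added from DMSO; agonist mix (1nM isoproterenol, 100uM IBMX, 25uM Ro-20-1724) added; 0.5hr RT; d2-cAMP and anti-cAMP-cryptate added; 1hr RT; 665/615 nm read.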

Chain of Beta-2 adrenergic receptor (Homo sapiens) (P07550 whole entry, looked up): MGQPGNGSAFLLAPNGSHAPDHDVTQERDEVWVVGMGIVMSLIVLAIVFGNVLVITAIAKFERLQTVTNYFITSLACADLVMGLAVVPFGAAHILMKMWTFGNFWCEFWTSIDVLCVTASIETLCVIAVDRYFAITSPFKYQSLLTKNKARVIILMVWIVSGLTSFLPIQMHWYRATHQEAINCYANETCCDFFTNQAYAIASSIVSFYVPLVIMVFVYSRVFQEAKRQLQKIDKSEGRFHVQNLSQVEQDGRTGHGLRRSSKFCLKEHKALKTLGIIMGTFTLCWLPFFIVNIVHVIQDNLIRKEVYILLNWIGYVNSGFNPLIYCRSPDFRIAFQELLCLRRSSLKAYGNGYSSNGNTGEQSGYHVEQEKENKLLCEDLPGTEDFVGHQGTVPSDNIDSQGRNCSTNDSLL
Chain of 5-hydroxytryptamine receptor 2A (Homo sapiens) (P28223 whole entry, looked up): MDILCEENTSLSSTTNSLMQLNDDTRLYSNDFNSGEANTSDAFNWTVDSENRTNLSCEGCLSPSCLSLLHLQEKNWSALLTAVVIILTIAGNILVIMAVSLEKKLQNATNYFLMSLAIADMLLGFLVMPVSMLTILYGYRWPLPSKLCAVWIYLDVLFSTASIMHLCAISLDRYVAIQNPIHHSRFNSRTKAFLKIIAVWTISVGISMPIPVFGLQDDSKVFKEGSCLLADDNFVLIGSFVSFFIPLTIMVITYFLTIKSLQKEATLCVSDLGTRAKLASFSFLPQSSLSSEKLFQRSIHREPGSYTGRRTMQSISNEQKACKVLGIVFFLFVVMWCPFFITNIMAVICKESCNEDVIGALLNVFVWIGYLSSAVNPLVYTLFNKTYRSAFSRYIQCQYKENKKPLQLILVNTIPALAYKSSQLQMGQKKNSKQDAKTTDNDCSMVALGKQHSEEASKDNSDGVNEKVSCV
Chain of KiSS-1 receptor (Homo sapiens) (Q969F8 whole entry, looked up): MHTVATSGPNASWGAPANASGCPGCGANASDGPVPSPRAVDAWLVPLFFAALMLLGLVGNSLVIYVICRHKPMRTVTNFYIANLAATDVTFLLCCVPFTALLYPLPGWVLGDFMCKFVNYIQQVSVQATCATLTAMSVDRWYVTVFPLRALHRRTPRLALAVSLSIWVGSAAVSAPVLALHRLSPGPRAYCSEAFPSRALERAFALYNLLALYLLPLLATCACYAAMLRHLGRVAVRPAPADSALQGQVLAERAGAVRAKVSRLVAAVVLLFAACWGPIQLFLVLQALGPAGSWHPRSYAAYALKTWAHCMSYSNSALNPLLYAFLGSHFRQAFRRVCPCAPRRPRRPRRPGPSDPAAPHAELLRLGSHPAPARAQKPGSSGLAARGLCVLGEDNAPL
Chain of Muscarinic acetylcholine receptor M1 (Homo sapiens) (P11229 whole entry, looked up): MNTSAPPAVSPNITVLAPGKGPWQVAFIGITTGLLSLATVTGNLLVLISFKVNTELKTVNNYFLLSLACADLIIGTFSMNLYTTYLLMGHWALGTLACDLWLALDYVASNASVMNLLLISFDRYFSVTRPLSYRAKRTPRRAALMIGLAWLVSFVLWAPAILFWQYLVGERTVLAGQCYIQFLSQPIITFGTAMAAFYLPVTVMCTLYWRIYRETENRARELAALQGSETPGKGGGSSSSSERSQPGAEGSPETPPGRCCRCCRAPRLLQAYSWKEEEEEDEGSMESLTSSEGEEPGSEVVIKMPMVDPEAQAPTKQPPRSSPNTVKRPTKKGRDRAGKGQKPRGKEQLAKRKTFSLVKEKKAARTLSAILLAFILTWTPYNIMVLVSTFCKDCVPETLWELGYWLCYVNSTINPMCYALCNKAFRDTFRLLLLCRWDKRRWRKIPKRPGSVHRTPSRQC
Chain of Gonadotropin-releasing hormone receptor (Homo sapiens) (P30968 whole entry, looked up): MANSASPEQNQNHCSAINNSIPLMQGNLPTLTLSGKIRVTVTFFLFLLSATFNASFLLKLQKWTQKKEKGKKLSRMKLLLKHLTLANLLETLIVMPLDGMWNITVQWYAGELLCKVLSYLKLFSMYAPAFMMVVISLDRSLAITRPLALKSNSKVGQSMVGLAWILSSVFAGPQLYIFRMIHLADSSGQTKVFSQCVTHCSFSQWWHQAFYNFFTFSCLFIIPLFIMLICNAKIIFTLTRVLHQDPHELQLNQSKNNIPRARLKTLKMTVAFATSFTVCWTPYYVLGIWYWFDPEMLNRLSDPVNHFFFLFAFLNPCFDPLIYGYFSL
Chain of D(2) dopamine receptor (Homo sapiens) (P14416 whole entry, looked up): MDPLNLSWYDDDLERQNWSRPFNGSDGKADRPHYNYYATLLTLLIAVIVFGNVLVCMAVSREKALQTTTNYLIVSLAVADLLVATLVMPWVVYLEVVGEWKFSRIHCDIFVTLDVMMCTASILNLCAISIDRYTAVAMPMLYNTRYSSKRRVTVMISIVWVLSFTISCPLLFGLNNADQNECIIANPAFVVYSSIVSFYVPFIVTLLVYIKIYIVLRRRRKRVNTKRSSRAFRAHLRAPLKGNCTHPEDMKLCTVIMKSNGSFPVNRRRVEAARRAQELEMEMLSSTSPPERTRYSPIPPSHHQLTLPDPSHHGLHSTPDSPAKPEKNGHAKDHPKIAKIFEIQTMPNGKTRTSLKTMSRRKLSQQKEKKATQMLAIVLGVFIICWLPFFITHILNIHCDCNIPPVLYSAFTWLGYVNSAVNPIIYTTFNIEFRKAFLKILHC

Row | SMILES | Potency [1] | Potency [2] | Potency [3] | outcome [4] | outcome [5] | Potency [6] | Potency [7] | Potency [8] | Potency [9] | Potency [10] | Potency [11] | Potency [12] | Potency [13] | Potency [14] | Potency [15] | Potency [16] | Potency [17] | Potency [18] | Potency [19]
1 | COc1ccc(/C(C)=C/C(=O)O)c(OC)c1 | inactive | inactive | inactive | inactive | inactive | inactive | inactive | inactive | inactive | inactive | inactive | inactive | inactive | inactive | inactive | inactive | inactive |  | 
2 | CC(C)(O)CCCC1=CCC(C=O)CC1 (stereo not drawn) | inactive | inactive | inactive | inactive | inactive | inactive | inactive | inactive | inactive | inactive | inactive | inactive | inactive | inactive | inactive | inactive | inactive | inactive | inactive
3 | C#Cc1ccc(-c2ccccc2F)cc1 | inactive | inactive | inactive | inactive | inactive | inactive | inactive | inactive | inactive | inactive | inactive | inactive | inactive | inactive | inactive | inactive | inactive | inactive | 
4 | C[C@@H]1O[C@@H](O[C@@H]2[C@@H](O)[C@H](OCCc3ccc(O)c(O)c3)O[C@H](CO[C@@H]3O[C@H](CO)[C@@H](O)[C@H](O)[C@H]3O)[C@H]2OC(=O)/C=C/c2ccc(O)c(O)c2)[C@H](O)[C@H](O)[C@H]1O | inactive | inactive | inactive | inactive | inactive | inactive | inactive | inactive | inactive | inactive | inactive | inactive | inactive | inactive | inactive |  | inactive |  | 
5 | CCCCCCCCCI | inactive | inactive | inactive | inactive | inactive | inactive | inactive | inactive | inactive | inactive | inactive | inactive | 8.55 µM (active) | inactive | inactive | inactive | inactive | inactive | inactive
6 | CCOC(=O)CCc1ccccc1 | inactive | inactive | inactive | inactive | inactive | inactive | inactive | inactive | inactive | inactive | inactive | inactive | inactive | inactive |  | inactive |  | inactive | inactive
7 | CNS(=O)(=O)CCc1ccc2[nH]cc(C3CCN(C)CC3)c2c1 | inactive | inactive | inactive | inactive | inactive | inactive | inactive | inactive | inactive | inactive | inactive | inactive | inactive | inactive | inactive | inactive | inactive | inactive | 
8 | Cc1[nH]c(=O)c(C#N)cc1-c1ccc2nccn2c1 | inactive | inactive | inactive | inactive | inactive | inactive | inactive | inactive | inactive | inactive | inactive | inactive | inactive | inactive |  | inactive | inactive | inactive | 
9 | Cc1cc(=O)oc2cc(O)cc(O)c12 | inactive | inactive | inactive | inactive | inactive | inactive | inactive | inactive | inactive | inactive | inactive | inactive | inactive | inactive |  | inactive | inactive |  | inactive
